Source: PubChem BioAssay (National Center for Advancing Translational Sciences (NCATS))
POLK inh – blocks human DNA polymerase kappa activity; Q9UBT6; purified Pol kappa, fluorescent DNA synthesis assay, 10 min; Potency, µM (top dose mostly 107 µM), for the others: at the highest dose activity, negative = inhibition, usual class: inhibitors; 400,000 tested, 0.53% active; AID 588579; note: potency is the fitted concentration of half-maximal effect; % is set by controls: 0 for no effect and ±100 for the full control effect
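Fluorescent qHTS in 1536-well format: enzyme (10 nM) and compound sat 15 min at room temperature before 50 nM substrate (final) was added. Signal taken at 0 and 10 min; no-enzyme buffer wells were negative controls.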
Pol beta inh – blocks human DNA polymerase beta activity; Pol beta primer extension/strand displacement, fluorescence kinetic; P06746; 340,000 tested, 1.3% active; Potency, µM (top dose mostly 114 µM), for the others: at the highest dose activity change, negative = inhibition, hits mostly inhibitors; note: potency is the fitted concentration of half-maximal effect; % is set by controls: 0 for no effect and ±100 for the full control effect
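Preincubation: enzyme (10 nM) with compound, 15 min, RT. Reaction: substrate added to 50 nM final. Reads: 0 and 10 min. Analysis: normalized, Hill fit.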
Pol eta inh – inhibitors of human DNA polymerase eta | Q9Y253 | recombinant Pol eta, fluorescent DNA replication assay | Potency, µM (top dose mostly 114 µM), for inactives: at the highest dose activity change, negative = inhibition, actives largely listed as inhibitors | 390,000 tested, 1.2% active | AID 588591; note: potency is the fitted concentration of half-maximal effect; % is set by controls: 0 for no effect and ±100 for the full control effect
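Pol eta at 10 nM preincubated with compounds 15 min at room temperature; reaction started with fluorescent substrate (50 nM final) and read kinetically at 0 and 10 min.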
PI5P4Ka inh – PI5P4K alpha (human) kinase inhibition | PI5P4Kalpha enzyme, ADP-Glo luminescence, 60 min; stronger effect = lower value | P48426 | 330,000 tested, 1.2% active | max response, %; active = max response of -50% or lower; inconclusive = between -30% and -50%; inactive = -30% or higher; note: value at the top dose of about 77 µM; % is set by controls: 0 for no effect and ±100 for the full control effect
Target sequence (P48426 whole entry, looked up): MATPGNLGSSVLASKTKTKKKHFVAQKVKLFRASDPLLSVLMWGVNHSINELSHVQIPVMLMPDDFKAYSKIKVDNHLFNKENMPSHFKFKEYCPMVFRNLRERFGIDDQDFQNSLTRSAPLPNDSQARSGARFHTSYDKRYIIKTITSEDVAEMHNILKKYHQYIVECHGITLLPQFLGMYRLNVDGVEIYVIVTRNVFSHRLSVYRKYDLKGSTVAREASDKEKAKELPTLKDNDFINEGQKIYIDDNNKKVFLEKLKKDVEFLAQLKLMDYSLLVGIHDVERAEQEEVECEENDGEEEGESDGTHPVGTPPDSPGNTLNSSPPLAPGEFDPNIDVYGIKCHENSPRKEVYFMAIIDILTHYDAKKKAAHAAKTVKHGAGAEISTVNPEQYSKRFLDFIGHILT
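Reactions run in 0.038 M HEPES pH 7.4, 0.28 mM EGTA, 0.1% CHAPS and 5% DMSO, with PI5P4Kalpha, substrate, compound and 5 microM ATP final, one hour at room temperature. Readout is ADP-Glo luminescence.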
WRN helicase inh – WRN helicase (human) inhibition; Q14191; WRN helicase unwinding, fluorescent forked duplex, kinetic; 360,000 tested, 0.46% active; AID 651768; Potency, µM (doses to about 114 µM), inactives show at the highest dose activity change, negative = inhibition, most hits filed as inhibitors; note: potency is the fitted concentration of half-maximal effect; % is set by controls: 0 for no effect and ±100 for the full control effect; nearly all actives have a fitted effect of over 55% in size
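Fluorescence dequenching readout, ex 525 nm/em 598 nm, kinetic mode: forked duplex DNA (100 nM final) with adjacent fluorophore and quencher unwound by WRN (20 nM final) with 2 mM ATP. Compound preincubation 15 min, room temperature.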
Pol iota inh – inhibitors of human DNA polymerase iota; Q9UNA4; Pol iota fluorescent replication assay, 10 min; Potency, µM (doses to about 115 µM), for inactives: at the highest dose activity, negative = inhibition, most hits filed as inhibitors; 390,000 tested, 1% active; AID 588590; note: potency is the fitted concentration of half-maximal effect
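Fluorescent replication assay read twice, at 0 min and 10 min after adding 50 nM (final) substrate. Enzyme (10 nM) and compounds were first incubated 15 min at room temperature; enzyme-free buffer wells were negative controls.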
The depositor's hits bear a star; u = inconclusive; x = not tested or not shown; ! = not confirmed by another sample; [ ] = remark or other dose. A selection: hits, their analogues and other compounds. The true share with any hit is near 2.8%. Unless noted, calls come from the whole dose curve; as a rule, active = well fitted curve in the direction sought with a large enough effect; inconclusive = small, poorly fitted or top-dose-only effect, or another doubt; inactive = no such curve, though single readings can be large; an effect the other way counts as inactive or inconclusive.

SMILES | POLK inh | Pol beta inh | Pol eta inh | PI5P4Ka inh | WRN helicase inh | Pol iota inh
CCCOc1ccc(C(C)=O)cc1CSCCC#N | -6% | -3% | -15% | -1 | -2% | 16%
CCN(CC)c1ccc(/C=C2\C=Cc3ccccc32)cc1 | -7% | x | x | x | x | 18%
Cc1ccc(C)c(N2C(=N)S/C(=C\c3ccc(-c4ccccc4C(=O)O)o3)C2=O)c1 | u | u | 22µM* | -52* | u | 14µM*
COc1ccc2cc3[n+](cc2c1O)CCc1cc2c(cc1-3)OCO2 | x | x | x | u | 50µM* | x
CC(Nc1ccc(Br)cc1)C(=O)NC(=O)NC1CCCCC1 (stereo unspecified) | x | x | -18% | 16 | -1% | x
O=c1c(Cl)c(O)c2cccc3c4ccccc4n1c23 | -5% | u | u | -57* | -30% | 1%
CCOC(=O)c1cc(-c2ccco2)nc2c1c(C)nn2CCC#N | -22% | -1% | u | -22 | -21% | 2%
COc1ccc(C(=O)n2nc(-c3ccco3)nc2N)cc1 | 1% | 25µM* | -4% | 3 | 1% | 16%
CCc1nnc(NS(=O)(=O)c2ccc(NC(=S)Nc3ccc(F)cc3)cc2)s1 | -15% | 42% | -5% | 8 | 5% | -10%
COc1cccc(-c2noc(-c3cc4ccccc4oc3=O)n2)c1OC | 1% | 18% | -7% | x | x | 71µM*
O=Cc1cc(N=Nc2ccccc2Cl)ccc1O | u | u | -2% | u | -8% | u
CCOc1ccc(/C=C\c2nc(O)c([N+](=O)[O-])c(=O)[nH]2)cc1OCC | -1% | 0% | -11% | -24 | -10%[57.1 µM] | -19%
CCCc1[nH][nH]c(=O)c1C(c1ccccc1)C(C#N)C#N (stereo unspecified) | -5% | 0% | -14% | -50* | -17% | 16%
COCCOC(=O)N1CCN(/[N+]([O-])=N/Oc2ccc([N+](=O)[O-])cc2[N+](=O)[O-])CC1 | 7% | x | x | x | x | -9%
O=C1NC[C@@H](Cc2ccc(O)cc2)N(CCc2cc(C(F)(F)F)cc(C(F)(F)F)c2)C1=O | x | x | x | -68* | -6% | x
N#CC(C(O)c1ccccc1)N1CCOCC1 (stereo unspecified) | x | x | -5% | 0 | -3% | x
CC(C)(C)n1ncc2c(=O)n(Cc3cc(F)c(F)cc3Cl)cnc21 | 8% | x | x | x | x | 9%
CCOC(=O)C1(C)CCN1C(=O)c1ccc(OC)c(OC)c1 (stereo unspecified) | x | x | x | 7 | 7%[57.1 µM] | x
Cc1ccc(NC(=O)Nc2cn(C)c(=O)c3ccccc23)c(Cl)c1 | -14% | u | 5% | x | x | 71µM*
CC(C)c1cc(CN2C(C)COCC2C)cc(C(C)C)c1O (stereo unspecified) | -10% | x | -11% | 20 | 4% | -5%
CCN(CC)S(=O)(=O)c1ccc(C(=O)NCc2ccc3c(c2)cc(C)n3C)cc1 | -30% | 0% | -20% | -3 | 50µM* | u
CCOc1ccc2c(=O)c(Oc3ccccc3OCC)coc2c1 | -14% | -17% | -6% | 4 | 5% | 89µM*
Cc1ccc(N2C(=O)[C@@H]3[C@H](C2=O)C2c4ccccc4C=CN2[C@@H]3C(=O)c2ccco2)c(C)c1 (stereo partly specified) | -23% | 21% | 28µM* | -22 | -28% | u
O=C(NC(Cc1ccccc1)C(=O)O)/C(=C\c1ccco1)NC(=O)c1ccccc1 (stereo unspecified) | -27% | 40µM* | 14µM* | -10 | -27%[57.1 µM] | u
CN=c1scc(-c2ccco2)n1/N=C/c1ccc(O)c(O)c1 | u | 2.8µM* | u | u | -28%[57.1 µM] | u
SMILES | POLK inh | Pol beta inh | Pol eta inh | PI5P4Ka inh | WRN helicase inh | Pol iota inh
Oc1ccccc1C1=Nc2ncnn2C(c2ccc(F)cc2)C1 (stereo unspecified) | -8% | 32µM* | u | -6 | u | 2%
O=C1C(c2ccc(F)cc2)N(CCc2ccccc2)C(=O)CN1C1CCCCC1 (stereo unspecified) | 1%[60.1 µM] | 11% | -12% | x | x | 9%
N#CC1=C2SCN(C3CCCCC3)CN2C(=O)CC1c1ccc(F)cc1 (stereo unspecified) | -16% | -16% | -19% | x | x | 25µM*
Cc1csc(-c2ccc3cc(Cl)cc(Cl)c3n2)n1 | x | x | x | 19 | 0% | x
Brc1ccc(-c2nn3c(-c4ccncc4)nnc3s2)o1 | x | -5% | x | x | x | x
CC(C)(C)c1ccc(C(=O)N2CCC2(C)C(=O)NCc2cccc3ccccc23)cc1 (stereo unspecified) | x | x | x | 23 | -8% | x
O=C(Nc1ccc(Oc2ccccc2)cc1)c1ccc2sc([C@H]3C[C@H](O)[C@@H](CO)O3)nc2c1 | x | x | x | -3 | 4% | x
CC(C)(C)c1ccc(Cc2n[nH]c(=S)[nH]c2=O)cc1 | -22% | 4% | -11% | u | -9% | -14%
CCOc1ccccc1NC(=O)CCNS(=O)(=O)c1ccc(NC(C)=O)cc1 | 2% | 32% | -16% | -3 | 4% | -5%
CC1(C)CC(=O)C(N=Nc2cc(S(=O)(=O)N3CCOCC3)ccc2Cl)=C(O)C1 | 2% | 22µM* | -18% | -2 | -5% | 3%
N#C/C(=C\c1ccc(N2CCCCC2)o1)C(=O)Nc1cccc(Br)c1 | -3% | -24% | u | 1 | 89µM* | u
COc1cc2c(NC3CCN(C)CC3)nc(N3CCCCC3)nc2cc1OCCOCCN(C)C | -29% | x | x | x | x | 50µM*
Cc1ccc(Cl)cc1N1CCN(C(=O)c2c(C)oc3ncnc(N4CCOCC4)c23)CC1 | -2% | 0% | 12% | x | x | -4%
C=CCn1c(COc2ccccc2F)nnc1SCC(=O)NC(=O)NCc1ccco1 | u | 40µM* | u | x | -18% | 32µM*
Cc1ccc2[nH]cc(C(O)c3c[nH]c4ccc(C)cc34)c2c1 | 0% | x | x | x | x | 55%
O=C(Nc1ccccc1F)C1CCCN(S(=O)(=O)c2ccccc2)C1 (stereo unspecified) | -11% | 4% | -18% | u | 79µM* | 88%
Nc1ccc(/C=C/c2ccnc3ccccc23)c(N)c1 | 9% | x | x | x | x | 46%
COc1cc(/C=C2\SC(=S)N(NS(=O)(=O)c3ccccc3)C2=O)ccc1O | -14% | -40% | u | -61* | 50µM* | 32µM*
Cn1cc(-c2cc3n(n2)CCC(=O)N3CCCC(=O)Nc2ccc(Cl)cc2)c2ccccc21 | 3%[60.1 µM] | u | -11% | x | x | 89µM*
COc1ccc(CNC(=O)CCCN2C(=O)CCn3nc(-c4cn(C)c5ccccc45)cc32)cc1 | -8%[60.1 µM] | 3% | -7% | x | x | -7%
O=C(CC1CCCC1)Nc1ccc(Br)cc1 | -2% | 11% | -8% | 0 | -5% | 49%
